# From PMC5540273 (PLoS ONE, 2017)
# What was measured:
# Details in all cases: concentration: 1 μM,replicates: in singlicate; n = 1
# [1] = tested on: T1, HASPIN
# T1 construct: gene GSG2
# [2] = tested on: HCK
# [3] = tested on: HIPK1
# [4] = tested on: HIPK2
# [5] = tested on: HIPK3
# [6] = tested on: HIPK4
# [7] = tested on: HPK1
# [8] = tested on: HUNK
# [9] = tested on: ICK
# [10] = tested on: IGF1R
# [11] = tested on: T2, IKK-alpha
# T2 construct: gene CHUK
# [12] = tested on: T3, IKK-beta
# T3 construct: gene IKBKB
# [13] = tested on: T4, IKK-epsilon
# T4 construct: gene IKBKE
# [14] = tested on: INSRR
# [15] = tested on: INSR
# [16] = tested on: IRAK1
# [17] = tested on: IRAK3
# [18] = tested on: IRAK4
# [19] = tested on: ITK
# [20] = tested on: JAK1(JH1domain-catalytic)
# 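Further: KINOMEscan kinase panel screen.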
Compound,%Inh [1] [%],%Inh [2] [%],%Inh [3] [%],%Inh [4] [%],%Inh [5] [%],%Inh [6] [%],%Inh [7] [%],%Inh [8] [%],%Inh [9] [%],%Inh [10] [%],%Inh [11] [%],%Inh [12] [%],%Inh [13] [%],%Inh [14] [%],%Inh [15] [%],%Inh [16] [%],%Inh [17] [%],%Inh [18] [%],%Inh [19] [%],%Inh [20] [%]
Cc1cccc(-c2nc(Nc3ccncc3)c3sccc3n2)n1 [GW869641],44,25,21,13,37,13,16,20,32,8,32,22,0,5,31,18,0,0,12,0
CC(C(=O)NC1CCN(c2ccnc(Nc3ccc(F)cc3)n2)C1)c1ccc(Cl)cc1 (stereo not shown) [GSK1379713],30,0,0,6,0,0,49,0,0,0,0,0,0,10,0,0,0,0,10,5
C[C@@H]1CCN(C(=O)N2CCCC2)C[C@@H]1N(C)c1ncnc2[nH]ccc12,30,0,25,0,22,2,0,0,13,0,23,19,17,12,0,6,8,0,0,99.6
OCCn1cc(-c2cnc3nnn(Cc4ccc5ncccc5c4)c3n2)cn1,0,25,6,0,0,3,0,0,0,0,3,0,0,0,0,0,0,0,0,0
Cn1ccc2ncnc(Oc3ccc(NC(=O)Nc4cncc(C(F)(F)F)c4)c(Cl)c3)c21,0,14,10,0,0,0,0,0,0,0,0,0,0,0,0,0,0,0,0,0
CC(C)S(=O)(=O)N1CCN(Cc2ccc3c(c2)nc(NC(=O)c2ccsc2)n3C[C@H](O)c2ccccc2)CC1 [GW635815],17,37,34,20,1,0,39,0,0,29,20,13,52,27,67,90,49,80,97.6,5
O=C(Nc1cccc(C(F)(F)F)c1)c1cccc(Oc2ccc3nccn3n2)c1,0,52,0,8,20,65,0,0,31,20,0,0,0,22,2,25,0,13,21,2
Cn1cc(-c2cccc3c(N)c(C(N)=O)nnc23)cn1,96.5,13,68,62,67,18,0,0,24,0,28,39,0,9,19,31,9,17,15,9
Cc1ccc(CC(=O)N2CCc3cc(-c4cn(C)c5ncnc(N)c45)ccc32)cc1 [GSK2634758],5,0,6,0,13,5,63,1,0,18,1,0,36,12,4,13,0,0,13,6
O=C(NOCC1CC1)c1cc(Br)c(F)c(F)c1Nc1ccc(I)cc1Cl,0,8,20,0,0,0,14,8,0,0,0,0,0,0,0,0,0,0,2,7
CCn1c(-c2nonc2N)nc2cncc(CNC3CCNCC3)c21.Cl [SB-747651],73,0,0,0,48,0,35,0,16,13,39,27,5,0,14,56,0,41,9,15
